Assay [1] in a line: CCTE_Shafer_MEA_dev_network_spike_peak: CCTE's Neural Network Formation Assay for Mean Number of Electrodes in Network Spike, Shafer Lab (AID 2284049).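 As to AC50: fitted for loss of signal meaning fewer electrodes in network spikes than DMSO.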 In short, it runs like this:
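Continuous 12-day exposure of rat cortical cultures, starting at plating, on MEA plates. Endpoint: electrodes participating in network-spike peaks, AUC across DIV 5–12, DMSO as negative control.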

Assay [2] can be described thus: CCTE_Shafer_MEA_dev_network_spike_duration_std: CCTE's Neural Network Formation Assay for Standard Deviation of Network Spike Duration, Shafer Lab (AID 2284052).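 Also: area under curve of spike duration SD across recording days 5 to 12; hits are decreases in network spike duration SD versus DMSO vehicle.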 In short, it runs like this: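 Developing networks of rat cortical neurons were exposed over twelve days in vitro on 48-well MEA plates. Trapezoidal AUC of recordings (DIV 5–12) was analysed for signal loss relative to DMSO vehicle.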

Assay [3] is described as follows: CCTE_Shafer_MEA_dev_per_network_spike_spike_number_mean: CCTE's Neural Network Formation Assay for Mean Number of Spikes in a Network Spike, Shafer Lab (AID 2284053). In short, it runs like this: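 First, rat cortical cells (1.5 x 10^5/well) were seeded onto MEA wells; second, dosing began at plating and was refreshed on DIV 5 and 9; finally, network-spike spike counts across DIV 5–12 were summarized as AUC.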

Assay [4] in a line: CCTE_Shafer_MEA_dev_per_network_spike_spike_percent: CCTE's Neural Network Formation Assay for Percent of Spikes in a Network Spike, Shafer Lab (AID 2284054). Summed up:
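Developing networks of rat cortical neurons are dosed at day 0 and recorded extracellularly four times up to day 12. The endpoint is the area under the curve of percent spikes in network spikes, fitted in the negative direction relative to DMSO.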

Assay [5] can be described thus: CCTE_Shafer_MEA_dev_LDH: CCTE's Lactate Dehydrogenase Assay for Cytotoxicity in the Neural Network Formation Assay, Shafer Lab (AID 2284068; active = hit-call score of the fitted dose curve at least 0.9, where 1 is the maximum;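 also: exposure for twelve days from plating with re-dosing on DIV 5 and 9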). In short, it runs like this:
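Developing rat cortical networks on MEA plates are exposed to compound for 12 days from plating. LDH activity is measured spectrophotometrically, with DMSO as baseline.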

Assay [6] in a line: CCTE_Shafer_MEA_dev_AB: CCTE's Alamar Blue Assay for Cytotoxicity in the Neural Network Formation Assay, Shafer Lab (AID 2284083; active = hit-call score of the fitted dose curve at least 0.9, where 1 is the maximum;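 also: resazurin reduction fluorescence as viability of cultured neurons; twelve days of exposure from plating with re-dosing on DIV 5 and 9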). In short, it runs like this: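 Cytotoxicity companion to the developmental MEA: primary rat cortical neurons, 12-day exposure starting day 0, compound refreshed DIV 5 and 9; resazurin fluorescence, fitted against DMSO vehicle.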
(The colour change of resazurin is a common sign of viable cells or microbes.)

Assay [7] can be described thus: CCTE_Shafer_MEA_dev_mutual_information_norm: CCTE's Neural Network Formation Assay for Mutual Information Normalization, Shafer Lab (AID 2284091).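 As to AC50: mutual information between electrodes summarised as area under curve across four recording days; potency is for a decrease in mutual information relative to DMSO.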 In short, it runs like this:
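Exposure of primary rat cortical neurons began at plating and ran to DIV 12, with full media and treatment renewal after DIV 5 and 9 recordings. Mutual information AUC (DIV 5–12) was analysed for loss versus DMSO.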

Assay [8] in a line: CCTE_Shafer_MEA_dev_correlation_coefficient_mean: CCTE's Neural Network Formation Assay for Mean Correlation Coefficient, Shafer Lab (AID 2284093).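 As to AC50: well mean pairwise spike train correlation integrated as AUC over recording days 5 to 12; potency fitted for loss of correlation relative to DMSO vehicle wells.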 In short, it runs like this: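 Extracellular firing from rat cortical networks on 48-well MEAs, DMSO-referenced, negative fitting direction. Compound present from plating to DIV12; mean pairwise correlation per well integrated over DIV5–12 recordings by trapezoidal AUC.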

A short description of assay [9]: CCTE_Shafer_MEA_acute_AB: CCTE's Alamar Blue Assay for Cytotoxicity in the Neural Acute Assay, Shafer Lab (AID 2284069; active = hit-call score of the fitted dose curve at least 0.9, where 1 is the maximum;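 also: active compounds lower the viability signal compared with DMSO wells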). Summed up:
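Cytotoxicity endpoint for acute MEA exposures of primary rat cortical neurons on day 13 or 15. Resazurin reduction is read fluorescently at 544/590 nm, with DMSO as the negative-control baseline.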

Assay [10] in a line: CCTE_Shafer_MEA_acute_LDH: CCTE's Lactate Dehydrogenase Assay for Cytotoxicity in the Neural Acute Assay, Shafer Lab (AID 2284086; active = hit-call score of the fitted dose curve at least 0.9, where 1 is the maximum;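 also: active means LDH release rises above DMSO vehicle level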). Summed up:
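LDH released during 40 min compound exposure of primary rat cortical cultures, quantified by absorbance at 490 nm in collected medium. Fitting direction positive versus DMSO vehicle.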

The nature of assay [11]: UKN5_HCS_SBAD2_cell_viability: Viability Assessment in the University of Konstanz (UKN) Leist Lab Neurite Outgrowth Assay in human iPSC-derived immature Dorsal Root Ganglia Neurons (UKN5) (AID 2284056). Summed up:
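iPSC-derived immature peripheral neurons (SBAD2) seeded on Matrigel with CHIR99021, SU5402 and DAPT, dosed 1 h later for 24 h. Viability from Hoechst H-33342 and calcein-AM live staining, high-content imaging; bidirectional fit versus DMSO.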

Assay [12] in a line: UKN5_HCS_SBAD2_neurite_outgrowth: University of Konstanz (UKN) Leist Lab Neurite Outgrowth Assay in human iPSC-derived immature Dorsal Root Ganglia Neurons (UKN5) (AID 2284070). The following applies: actives raise or lower the signal. Summed up:
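Neurite area from calcein-AM high-content images after 24 h exposure (staining included), with H-33342 for viability, fitted both directions against DMSO. Cells: thawed immature SBAD2 peripheral neurons, 100.000 cells/cm2, with CHIR99021, SU5402, DAPT; dosing 1 h after seeding.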

Assay [13] in a line: UKN2_HCS_IMR90_neural_migration: University of Konstanz (UKN) Leist Lab Neural Crest Cell Migration Assay in human induced IMR90 Pluripotent Stem Cells (UKN2) (AID 2284204). The settings on record: actives raise or lower the signal. In short, it runs like this:
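Using a 96-well stopper format with PLO/laminin/fibronectin coating, neural crest cells from iPSC migrate in cytokine-supplemented N2-S medium; after 24 h, chemicals are applied for a further 24 h, then cells are imaged after dye staining.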

The nature of assay [14]: UKN4_HCS_LUHMES_neurite_outgrowth: University of Konstanz (UKN) Leist Lab Neurite Outgrowth Assay in human LUHMES cells (UKN4) (AID 2284206). The settings on record: actives raise or lower the signal. In short, it runs like this:
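After 24 h compound treatment beginning shortly after replating of 2-day-differentiated LUHMES cells, calcein-AM and H-33342 live staining allowed high-content imaging of neurite area and viability. Fitted bidirectionally against DMSO.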

A short description of assay [15]: IUF_NPC1b_proliferation_BrdU_72hr: Leibniz Research Institute for Environmental Medicine (IUF) 72-hour Neural Progenitor Cell Bromodeoxyuridine (BrdU) Proliferation Assay (NPC1b) (AID 2284207). Summed up:
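Neural progenitor spheres of human fetal origin are treated for three days; BrdU added for the last 16 h is quantified by luminescence ELISA, with DMSO as baseline and EGF/FGF omission as positive control.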

The nature of assay [16]: IUF_NPC1_viability_72hr: Viability Assessment at 72 hours in the Leibniz Research Institute for Environmental Medicine (IUF) Neural Progenitor Cell Proliferation Assay (NPC1) (AID 2284209). In short, it runs like this:
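Viability was measured by resazurin-to-resorufin fluorescence (alamar blue) after 72 h of continuous exposure without compound renewal. Each well held one hNPC sphere (gestational week 16-19 fetal cortex, 0.25-0.35 mm) cultured in EGF/FGF proliferation medium at 37C and pH 7.2-7.6.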

Assay [17] in a line: CCTE_Mundy_HCI_Cortical_Synap_Neur_Matur_NeuriteSpotCountPerNeuriteLength: CCTE's Synaptogenesis and Neurite Maturation Assay in rat cortical cells for Neurite Spot Count per Neurite Length, Mundy Lab (AID 2284210). Summed up:
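Neurite-associated synapse density (synaptophysin puncta per unit neurite length) is measured by fluorescence high-content imaging in rat cortical cultures treated from DIV 7 and fixed at DIV 12, with DMSO as negative control.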

Assay [18] in a line: IUF_NPC1a_proliferation_area_72hr: Leibniz Research Institute for Environmental Medicine (IUF) 72-hour Neural Progenitor Cell Proliferation Area Assay (NPC1a) (AID 2284208). Summed up: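 Spheres of 0.3 mm are plated singly in growth-factor medium and exposed from day 0. After three days at 37C and 5% CO2, sphere area is measured by phase contrast imaging, with activity referenced to DMSO.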

The next assay deals with DIO2 (gene 1734). Nature of the assay: CCTE_GLTED_hDIO2: CCTE's human Deiodinase 2 (DIO2) Inhibition Assay, Great Lakes Toxicology and Ecology Division (GLTED) Lab (AID 2284050; active = hit-call score of the fitted dose curve at least 0.9, where 1 is the maximum). In short, it runs like this:
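Iodide released by human deiodinase 2 over 3 h with test chemical, measured spectrophotometrically via Sandell-Kolthoff cerium/arsenic reaction. Run n=3; inhibition referenced to DMSO.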

A further assay concerns DIO3 (gene 1735). Nature of the assay: CCTE_GLTED_hDIO3: CCTE's human Deiodinase 3 (DIO3) Inhibition Assay, Great Lakes Toxicology and Ecology Division (GLTED) Lab (AID 2284055; active = hit-call score of the fitted dose curve at least 0.9, where 1 is the maximum;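 also: potency is for inhibition seen as loss of released iodide signal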). Summed up: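 Inhibition is read as reduced iodide release, measured spectrophotometrically by the Sandell-Kolthoff cerium/arsenic reaction. Adenovirus-expressed human DIO3 enzyme is exposed to chemical for 3 h, n=3 plates. Iodinated chemicals, nitrite, iron or thiocyanate may interfere.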

Among the data in PubChem BioAssay (EPA / NIEHS) are outcome and AC50 values, retold here.

Each structure is given as a SMILES string. Values joined by “and” are separate entries in the source; they are usually repeats but may differ in a detail not shown here. Identical values can stand only once. Results filed as inconclusive are left out. Some structures have more than one record in an assay (separate samples or runs), and their calls can disagree. Active and inactive are the calls of the source. The calls were made as follows, unless noted: active = hit-call score of the fitted dose curve at least 0.9, where 1 is the maximum; inactive = score below 0.9.

As for `OC(O)(C(F)C(O)(O)C(F)(F)F)C(F)(F)F`, the outcome in assay [1], in [2], in assay [3], in assay [4], in assay [5] and in assay [6] was inactive. For the same compound, the outcome in assay [7] and in [8] was inactive. Also, the AC50 in assay [8] is 2.98 µM (active).
With `NCC(F)(F)C(F)(F)C(F)(F)C(F)(F)F`, the result in assay [1], in assay [2], in assay [3], in assay [4], in assay [6] and in assay [7] was inactive. For the same compound, the compound was classed as inactive in assay [8].
On to `c1ccc2c(c1)-c1cccc3c1c-2cc1ccccc13`, for which the half-maximal activity concentration (AC50) in [1] was 6.22 µM (active); in assay [7], 1.35 µM (active). Also, the call in assay [2], in assay [3], in assay [4], in assay [5], in assay [6] and in assay [8] was inactive.
`c1ccc(C(O[C@@H]2CCCN(CCc3ccc4c(c3)OCO4)C2)c2ccccc2)cc1`: the call in assay [9] and in assay [10] was inactive.
`OCCC(F)(F)C(F)(F)C(F)(F)C(F)(F)F`: the outcome in assay [1], in assay [2], in [3], in assay [4] and in assay [7] was inactive. In addition, in [8], the concentration at half-maximal activity (AC50) was 3.75 µM (active).
`CCCC(CCC)C(=O)O`: the call in assay [1], in assay [2], in assay [5], in assay [6], in assay [7] and in assay [8] was inactive. Moreover, the call in assay [13] and in [17] was inactive. The half-maximal activity concentration (AC50) in [3] was 576 µM (active); in [4], 488 µM (active); in assay [11], 5000 µM (active); in assay [12], 5000 µM (active); in [14], 7760 µM (active); in assay [15] it was 1040 µM (active). Also, the concentration at half-maximal activity (AC50) in assay [16] was 2090 µM (active).
For the compound `CCc1ccc(O)c(C(C)(C)C)c1`, the call in assay [9] and in assay [10] was inactive.
With `CCOc1ccc2[nH]cc(C(=O)NCc3ccccc3)c(=O)c2n1`, the outcome in assay [1], in assay [2], in assay [3], in assay [4], in assay [6] and in [7] was inactive. In addition, the compound was called inactive in [8].
Consider `CCCCC(CC)C(=O)OCCOCCOCCOC(=O)C(CC)CCCC` (stereo unspecified), for which the compound was classed as inactive in assay [10].
For the compound `Nc1ccn([C@@H]2O[C@H](CO)[C@@H](O)[C@@H]2O)c(=O)n1`, the concentration at half-maximal activity (AC50) is 160 nM (active) and 623 nM (active) in [1]; 65.6 nM (active) and 636 nM (active) in [2]; 118 nM (active) and 206 nM (active) in [3]; 179 nM (active) and 84 nM (active) in assay [4]; 20.4 µM (active) and 2.69 µM (active) in [5]; 1.2 µM (active) in assay [12]. In addition, the half-maximal activity concentration (AC50) is 18.5 µM (active) and 1.67 µM (active) in assay [6]; 89.3 nM (active) and 97.6 nM (active) in [7]; 89.9 nM (active) and 112 nM (active) in assay [8]; 0.109 µM (active) in assay [18]; 0.191 µM (active) in [16]; 23.2 µM (active) in assay [17]. In addition, the compound was classed as inactive in assay [11], in [13], in assay [14], in assay [15] and in [17].
For the compound `CC(C)C(=O)Nc1ccc([N+](=O)[O-])c(C(F)(F)F)c1`, the compound was classed as inactive in assay [10].
On to `OC(Cn1cncn1)(Cn1cncn1)c1ccc(F)cc1F`, for which the result in assay [1], in assay [2], in assay [3], in [4], in [5] and in assay [6] was inactive. For the same compound, the outcome in assay [7], in assay [8] and in assay [17] was inactive.
On to `C=CCc1cc(S(=O)(=O)c2ccc(O)c(CC=C)c2)ccc1O`, for which the half-maximal activity concentration (AC50) in the assay on DIO2 (gene 1734) was 120 µM (active); in the assay with DIO3 (gene 1735), 62.5 µM (active). Moreover, the call in assay [9] and in [10] was inactive.
Consider `COc1cc(C(C)C)c2c(c1)S(=O)(=O)N(COc1cc(=O)n3cccc(OCCN4CCCCC4)c3n1)C2=O`, for which the AC50 in the assay with DIO2 (gene 1734) was 11.7 µM (active); with DIO3 (gene 1735), 4.67 µM (active). Besides, the compound was called inactive in assay [9].
Regarding `CCN(CC)C(=S)SSC(=S)N(CC)CC`, the half-maximal activity concentration (AC50) is 110 nM (active) and 50.8 nM (active) in assay [1]; 100 nM (active) and 40.6 nM (active) in assay [2]; 102 nM (active) and 55.3 nM (active) in assay [3]; 161 nM (active) and 86.3 nM (active) in assay [4]; 120 nM (active) and 58 nM (active) in assay [5]; 146 nM (active) and 58.6 nM (active) in assay [6]. Moreover, the half-maximal activity concentration (AC50) is 94.3 nM (active) and 37.8 nM (active) in [7]; 110 nM (active) and 63.3 nM (active) in [8].
For `Cn1c(=O)c2[nH]cnc2n(C)c1=O`, the compound was classed as inactive in [9] and in assay [10].

By AC50 is commonly meant the concentration giving half of the maximal activity seen.
